# In the supplement of paper PMC7556523:
# Unmarked numbers belong to inactive results.
# Tests used:
# [1] = system: Sporothrix brasiliensis CBS 133006; assay: growth inhibition relative to untreated control; higher = more growth inhibition (more antifungal activity), active = 80 or more; extreme values may be limits of the assay; details: 1 µM; 48 h
# Method in brief: (§1)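 The reported figure is percent growth inhibition relative to untreated cells, from quadruplicate runs. Yeast-form cells of the reference isolates at 1 x 10^5 CFU/ml were exposed to library compounds at a final 1 μM for 48 h at 35°C in 5% CO2, and growth was assessed by microscopy and spectrophotometric readings.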
# [2] = system: Sporothrix schenckii ATCC 32286; assay: as above; details: 1 µM; 48 h
# Method in brief: as §1
Compound,growth inhibition [1],growth inhibition [2] [%]
Nc1ncnc2c1c(Cc1cccc3ccccc13)nn2CC1CCNCC1,0%,0
COc1ccc(-c2nn(C(C)C)c3ncnc(N)c23)cc1OC,6%,14.2
CC(C)(C)c1ccc(N[C@@H]2CCCC[C@H]2NC(=O)c2ccco2)cc1,7.25%,0.75
c1ccc(Oc2ccc(-c3cc(CN4CCOCC4)[nH]n3)cc2)cc1,2.25%,5.75
CCc1ccc(S(=O)(=O)Nc2cc(CN3CCN(CCC(C)C)CC3)ccc2C)cc1,1.75%,21.2
Cc1ccc(NC(=O)CC2COc3ccccc3O2)cc1Cl (stereo not given),10%,0
COC(=O)c1c(NC(=O)c2cc3ccccc3oc2=O)sc2c1CCN(Cc1ccccc1)C2,8.75%,15
O=C1N(Cc2cc3ccccc3s2)CC2CN(Cc3ccccc3)CCN12 (stereo not given),22%,4.5
O=C(c1ccc(F)cc1)N(CCNc1ccccc1)c1ccccc1,16.5%,12.2
Cc1cc(Nc2ccncc2)n2nc(C)c(-c3ccccc3Cl)c2n1,5%,4.75
O=S(=O)(c1ccc(Cl)cc1)N1CCN(C(=S)NCc2ccco2)CC1,0%,12
COc1ccc(N(CCc2cccc(C)n2)C(=O)C2CCCCC2)cc1,5.75%,0
CS(=O)(=O)Cc1nc2ccccc2oc1=O,21.8%,4.75
CC[C@@H](CO)NCCN[C@@H](CC)CO,6.75%,12.2
Cc1ccc2[nH]c(C3CCCNC3)c(-c3ccncc3)c2c1 (stereo not given),19%,7.75
COc1cccc(-n2nnnc2S(=O)(=O)Cc2ccccc2)c1,19%,6
c1ccc(Oc2ccc(-c3cncc(-c4ccc5[nH]ccc5c4)n3)cc2)cc1,8%,12.5
CCc1cc(=O)n(C)c(SC(C)C(=O)Nc2ccc(F)cc2)n1 (stereo not given),9.25%,13.5

Compound,growth inhibition [1],growth inhibition [2] [%]
CC(=O)Nc1ccc(NC(=O)c2cc(-c3cc(Cl)ccc3O)n[nH]2)cc1,9.5%,0
Cc1cc(C)n2nc(C(=O)Nc3cc(C(F)(F)F)ccc3N3CCOCC3)nc2n1,0.25%,12.5
COc1cc(Br)cc2cc(C(=O)Nc3cccc(C(F)(F)F)c3)c(=O)oc12,11.5%,6.75
COc1cccc(OCC(=O)c2ccc(Br)cc2)c1,16%,22
Cc1ccc(S(=O)(=O)n2cc(-c3ccnc(N)c3)c3cc(Br)cnc32)cc1,0%,5.25
Cc1cc(O)nc(-n2nc(C)cc2C)n1,4.75%,11.8
NS(=O)(=O)c1cccc(-c2ccc3ncc(N4CCOCC4)nc3c2)c1,17%,0
Nc1ncnc2c1ncn2[C@@H]1O[C@H](COS(=O)(=O)NC(=O)c2ccccc2O)[C@@H](O)[C@H]1O,5.25%,9
COc1ccc(C2=NN(C3CCCCCC3)C(=O)[C@@H]3CC=CC[C@H]23)cc1OCCCCOc1ccc(-c2nnn[nH]2)cc1,2.5%,9.5
CC(C)(C)[C@H]1CC[C@H](CC2=C(O)C(=O)c3ccccc3C2=O)CC1,88% (active),14
FC(F)(F)c1nnc2ccc(Cl)nn12,9.25%,14
N#Cc1ccc(-c2ccc(OCC(N)=O)cc2)cc1,19.2%,0
CCc1nc2ccccc2n1CC(O)COc1cc(C)ccc1Cl (stereo not given),1.25%,11
CC1=Nc2ccc(Cl)cc2C(c2ccccc2)N1CCNC(=O)CN(C)C (stereo not given),22.8%,0
COc1cc(NC(=O)Cc2nn(C)c(=O)c3ccccc23)ccc1Cl,4.5%,0
Cc1ccc(S(=O)(=O)N2CCN(C(=O)c3cc(-c4ccccc4)n[nH]3)CC2)cc1,1.5%,2
Cc1ncc(-c2ccnc(Nc3ccc(S(C)(=O)=O)cc3)n2)n1C(C)C,37%,2.5
